Potency and activity change, negative = cytotoxicity data for 31 compounds are collected here from PubChem BioAssay (NCATS).

Results filed as inconclusive are left out. A call without a number means that no potency is given here. A number with no mark means an inactive call. Active and inactive are the calls of the source. The call rests on the fitted dose curve; in most records, active means well fitted cell-killing curve with a large enough effect; inconclusive means small, poorly fitted or top-dose-only effect, or effect the other way; inactive means flat fitted curve, though single readings scatter. Where a SMILES comes first, the peptide text is derived from it. [ ]: non-standard residue; d: D form.

The subject of the assay is CASKI. The experiment in a line: Primary qHTS to identify gynecologic anti-cancer compounds using libraries of approved drugs and bioactive compounds (AID 1345084). Further: nearly all actives have a fitted effect of over 55% in size. Particulars: Gynecologic cancer cell panel viability, ATPlite luminescence, 48 h; series mostly up to 57.5 µM. The gist of the method:
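In this quantitative HTS, cell killing is estimated from loss of ATP-dependent luciferase light. Cells see five compound concentrations over a 48 h exposure.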
In general terms: In qHTS, concentration-response curves come from the screen itself.
For the compound `COc1ccc(C(OC2OC(CO)C(O)C(O)C2O)C(C)O)cc1` (stereo unspecified), the Potency entry was “inactive”.

On to `CCOC(=O)N1CCC(NCCNC(=O)c2ccccc2C)CC1`, for which the Potency entry was “inactive”. Still for that read-out and setting: the same measure for `CCC(C)C(=O)O[C@@H]1[C@@H](O)[C@@H](O[C@H]2O[C@H](CO)[C@@H](O)[C@H](O)[C@H]2O)O[C@H](CO)[C@H]1O` (stereo partly specified): “inactive”. With `Nc1ncnc2c1ncn2[C@H]1CCCO1`, the Potency entry is “inactive”.

Regarding `COc1cc(-c2cccc(O)c2)cc2c1OCO2`, the Potency entry was “inactive”. On the same count and under the same terms, the same measure for `Nc1nc(CC(=O)Nc2ccc(CCNCC(O)c3ccccc3)cc2)cs1` (stereo unspecified): “inactive”; for `O=C(/C=C/c1c(C(=O)O)[nH]c2cc(Cl)cc(Cl)c12)Nc1ccccc1`: “inactive”; for `CC1CCC2C(C)(C)C(O)CCC2(C)C12Cc1c(O)cc3c(c1O2)CN=C3N` (stereo unspecified): “inactive”. For the compound `CC[C@H]1OC(=O)C[C@@H](O)[C@H](C)[C@@H](O[C@@H]2O[C@H](C)[C@@H](O)[C@H](N(C)C)[C@H]2O)[C@@H](CCN2C[C@H](C)C[C@H](C)C2)C[C@@H](C)C(=O)/C=C/C(C)=C/[C@@H]1CO[C@@H]1O[C@H](C)[C@@H](O)[C@@H](OC)[C@H]1OC`, the Potency result is “inactive”. Same read-out and setting: as for `C[C@]12C=CC(=O)C=C1CC[C@@H]1[C@@H]2[C@@H](O)C[C@@]2(C)[C@H]1CC[C@]2(O)C(=O)COC(=O)CCC(=O)O`, the entry is “inactive”; as for `CC(C)=CCc1ccc(Oc2c(O)cc(C)cc2CO)c(C(=O)O)c1O`, “inactive”. As to `NS(=O)(=O)NCCNc1nonc1C(=Nc1ccc(F)c(Br)c1)NO`, the Potency result is “inactive”. Same read-out and setting: as for `CCC(=O)NS(=O)(=O)c1ccc(-c2c(-c3ccccc3)noc2C)cc1`, the entry is “inactive”; as for `CC(=O)OC1C(O)C(C)=C(CCC(C)CC(=O)O)C2(C)CCCC(C)(C)C12` (stereo unspecified), “inactive”. Still for that read-out and setting: as for `COC1=CC(=O)O[C@@H](/C=C/c2ccccc2)[C@@H]1O`, the entry is “inactive”. With `C[C@@H]1O[C@@H](O[C@@H]2[C@@H](O)[C@@H](O)[C@H](O[C@@H]3[C@@H](O)[C@@H](O[C@]4(CO)O[C@H](CO)[C@@H](O)[C@@H]4OC(=O)/C=C/c4ccc(O)cc4)O[C@H](CO)[C@H]3OC(=O)/C=C/c3ccc(O)cc3)O[C@H]2C)[C@H](O)[C@H](O)[C@H]1O`, the activity change, negative = cytotoxicity was -0.379% [at 11.6 µM].

Turning to `COC(=O)[C@@H]1C2CC3c4[nH]c5ccccc5c4CCN3CC2CC[C@@H]1O` (stereo partly specified), the Potency result was “inactive”. As for `C[C@@H]1O[C@@H](O[C@H]2[C@H](OC(=O)[C@]34CCC(C)(C)C[C@H]3C3=CCC5[C@@]6(C)CC[C@H](O[C@@H]7O[C@H](CO[C@@H]8OC[C@H](O)[C@H](O)[C@H]8O)[C@@H](O)[C@H](O)[C@H]7O)C(C)(C)C6CC[C@@]5(C)[C@]3(C)C[C@H]4O)OC[C@@H](O)[C@@H]2O)[C@H](O)[C@H](O)[C@H]1O[C@@H]1OC[C@H](O)[C@H](O[C@@H]2OC[C@@H](O)[C@H](O)[C@H]2O)[C@H]1O` (stereo partly specified), the activity change, negative = cytotoxicity is -13.2% [at 6.55 µM]. Regarding `CC(=O)N[C@H](Cc1ccc(O)cc1)C(=O)N[C@H](CCCN=C(N)N)C(=O)N[C@H](Cc1ccccc1)C(N)=O` (Ac-[dY]-[dR]-[dF]-NH2), the Potency result was “inactive”. As for `CC(NCc1ccc(OCc2cccc(F)c2)cc1)C(N)=O` (stereo unspecified), the Potency result is “inactive”. Still for that read-out and setting: the same measure for `Cc1coc2c1CC1OC1(C)CCC1OC1(C)C2` (stereo unspecified): “inactive”.

As to `C[C@]12CCC[C@](C)(C(=O)O)C1CCC13C=C(CO)C(CCC12)C3` (stereo partly specified), the Potency entry was “inactive”.

Regarding `COc1cc(/C=C/C(=O)OC(C)(C)C(OC2OC(CO)C(O)C(O)C2O)C(=O)OCc2ccc(OC3OC(CO)C(O)C(O)C3O)cc2)ccc1O` (stereo unspecified), the Potency entry was “inactive”.

Take `COc1cc2c(cc1OC)CN(C(=O)[C@@H](NCc1ccncc1)C(C)(C)C)CC2`: the Potency result is “inactive”. As for `O=C1NCc2nc3ccccc3c(=O)n2C1Cc1c[nH]c2ccccc12` (stereo unspecified), the Potency entry is “inactive”. Consider `CC1=CC(=O)CC(C)(C)C1CCC(C)OC1OC(COC(=O)c2cc(O)c(O)c(O)c2)C(O)C(O)C1O` (stereo unspecified), for which the Potency entry was “inactive”. For the compound `CC1C/C=C/C=C\CCCCC(O)C/C=C/C(=O)O1` (stereo unspecified), the Potency entry was “inactive”.

Turning to `CO[C@@]12CC3[C@@H]([C@@H](O)[C@@H](OC(C)=O)C4[C@](C)(COC(C)=O)CCC[C@]34C)[C@@H](C)C1=CC(=O)O2` (stereo partly specified), the Potency entry was “inactive”. On the same count and under the same terms, the same measure for `CC1(C)CCCC2(C)C(CO)C3CCC2C31` (stereo unspecified): “inactive”. Same read-out and setting: the same measure for `O=C(O[C@H]1[C@@H]2C=CO[C@@H](O[C@@H]3O[C@H](CO)[C@@H](O)[C@H](O)[C@H]3O)[C@@H]2[C@@]2(CO)O[C@@H]12)c1ccc(O)c(O)c1`: “inactive”; for `C=CC(C)(C)C12CC3C(=O)NC(Cc4cnc[nH]4)C(=O)N3C1Nc1ccccc12` (stereo unspecified): “inactive”.
